Screening data as filed in PubChem BioAssay.
FBPA Giardia inh – qHTS Assay for Inhibitors of Fructose-1,6-bisphosphate Aldolase from Giardia Lamblia; purified Giardia FBPA; Potency, µM (top dose mostly 59.6 µM), without a hit: top-dose activity, negative = inhibition, usual class: inhibitors; 290,000 tested, 0.71% active; AID 2451, 2010; note: potency is the fitted concentration of half-maximal effect; % is set by controls: 0 for no effect and ±100 for the full control effect; nearly all actives have a fitted effect of over 55% in size
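Giardia FBPA (40 nM reagent) was preincubated 10 min at RT with compound (up to 57.5 uM final), then substrate plus GAPDH/TPI/NAD/arsenate coupling system with diaphorase/resazurin was added; resorufin fluorescence (525/598 nm) was read after 20 min.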
Sm TGR block – qHTS Assay for the Inhibitors of Schistosoma Mansoni Peroxiredoxins. Schistosoma mansoni thioredoxin glutathione reductase (TGR), Q962Y6. purified TGR, DTNB reduction, TNB absorbance 405 nm. Potency, µM (highest dose often 114 µM), without a hit: at the top dose activity change, negative = inhibition, actives largely listed as inhibitors. 360,000 tested, 3% active; note: potency is the fitted concentration of half-maximal effect; % is set by controls: 0 for no effect and ±100 for the full control effect; nearly all actives have a fitted effect of over 60% in size
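TGR 20 nM + NADPH 100 uM (dispensed conc.), cpd preinc 15 min RT; start with NADPH (500 uM addition) then DTNB (15 mM addition). Kinetic TNB absorbance, 405 nm filter. Four-parameter Hill fit across titration.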
CHX counter – Cycloheximide Counterscreen for Small Molecule Inhibitors of Shiga Toxin | cell reporter, cycloheximide protein synthesis inhibition counterscreen | max response, % | 300,000 tested, 12% active; in the data active = max response mostly above about 13%, no sharp cut-off; inactive = mostly below about 14%; note: read at 38.3 µM for the half of the compounds with a filed dose; 0% is about no effect
Shiga toxin inh – A qHTS for Small Molecule Inhibitors of Shiga Toxin; inhibition, % at 38.7 µM; Vero cells, Shiga toxin protein synthesis inhibition reporter; 290,000 tested, 9.2% active; in the data active = inhibition mostly above about 28%, no sharp cut-off; inactive = mostly below about 43%; note: 0% is about no effect
Tb PYK inh – qHTS of Trypanosoma Brucei Inhibitors; TbPYK enzyme, Kinase-Glo Plus ATP luminescence, 45 min; Potency, µM (doses to about 76.8 µM), for inactives: top-dose activity, negative = inhibition, actives largely listed as inhibitors; 410,000 tested, 0.12% active; AID 624173, 2012; note: potency is the fitted concentration of half-maximal effect; % is set by controls: 0 for no effect and ±100 for the full control effect; nearly all actives have a fitted effect of over 50% in size
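Activity of T. brucei pyruvate kinase was followed by Kinase-Glo Plus luminescence after the enzyme reacted 45 min at room temperature with 130 uM ADP (final) and substrate. Test compounds were added before ADP at multiple concentrations.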
LmPK inh – qHTS Assay for Inhibitors of Leishmania Mexicana Pyruvate Kinase (LmPK). Q27686. Potency, µM (series often up to 57.5 µM), inactives show top-dose activity change, negative = inhibition, hits mostly inhibitors. AID 1721, 2009. 290,000 tested, 0.37% active. purified LmPK, Kinase-Glo ATP luminescence, 1 h; note: potency is the fitted concentration of half-maximal effect; % is set by controls: 0 for no effect and ±100 for the full control effect
Target sequence (Q27686 whole entry, looked up): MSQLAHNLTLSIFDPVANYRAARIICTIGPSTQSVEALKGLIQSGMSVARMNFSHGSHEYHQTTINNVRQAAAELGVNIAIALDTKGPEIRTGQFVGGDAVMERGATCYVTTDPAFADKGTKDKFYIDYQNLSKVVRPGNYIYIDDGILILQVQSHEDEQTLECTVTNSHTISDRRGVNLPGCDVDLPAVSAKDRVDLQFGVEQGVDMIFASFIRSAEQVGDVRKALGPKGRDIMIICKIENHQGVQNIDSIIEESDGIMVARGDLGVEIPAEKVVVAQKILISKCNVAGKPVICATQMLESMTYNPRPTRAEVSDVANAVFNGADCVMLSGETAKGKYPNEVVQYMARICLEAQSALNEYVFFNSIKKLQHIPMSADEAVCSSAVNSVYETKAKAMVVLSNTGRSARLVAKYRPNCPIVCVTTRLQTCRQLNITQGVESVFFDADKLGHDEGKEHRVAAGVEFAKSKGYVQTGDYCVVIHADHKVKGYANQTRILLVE
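Pyruvate kinase activity monitored as ATP production (luciferase luminescence). Conditions: 0.1 nM enzyme, 0.5 mM PEP, 0.1 mM ADP, 1 h, RT; normalized against uninhibited and no-enzyme wells.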
* marks the source's active call; other numbers are inactive results; ? = inconclusive; nt = not tested or not shown; [ ] = another dose, or the depositor's remark. The entries come from a sample that favours hits as a whole. Unless noted, calls come from the whole dose curve; as a rule, active = well fitted curve in the direction sought with a large enough effect; inconclusive = small, poorly fitted or top-dose-only effect, or another doubt; inactive = no such curve, though single readings can be large; an effect the other way counts as inactive or inconclusive.

SMILES	FBPA Giardia inh	Sm TGR block	CHX counter	Shiga toxin inh	Tb PYK inh	LmPK inh
O=C(CCCOc1ccc(Cl)cc1)N1CCCCCC1	-4%	-35%	39*	77*	-11%	4%
Cc1cc(O)c(C(=O)/C=C/c2ccc(C(C)C)cc2)c(=O)o1	14%	-12%	53*	66*	0%	-4%
Cc1nn(-c2ccccc2)c(C)c1C(=O)OCC(=O)N(C)C1CCS(=O)(=O)C1 (stereo not drawn)	5%	2%	33*	61*	2%	-28%
CCOC(=O)N1CCN(C(=O)Cc2ccc(C)cc2)CC1	2%	15%	-1	-1	3%	-4%
Cc1c(C)n(CCN(C)C)c2ncnc(NCc3ccccc3)c12	-2%	13%	-3	3	5%	-1%
CCCOc1ccc(CN(C(=O)Cc2coc3ccc(CC)cc23)C2CCS(=O)(=O)C2)cc1 (stereo not drawn)	nt	-4%	nt	nt	1%	nt
Cc1c(C)n(C)c2ccc(C(=O)NCCc3ccco3)cc12	1%	35µM*	39*	69*	6%	0%
CCc1ccc(NC(=O)c2cc(S(=O)(=O)N3CCc4ccccc43)cn2C)cc1	13%	11%	5	7	-4%	2%
Cc1nc2ccn(Cc3ccccc3)c(=O)c2cc1C(=O)N1CCN(c2ccccc2)CC1	-2%	-9%	-3	-5	4%	-3%
CCn1cc(C(=O)NCCOC)c(=O)c2cc(S(=O)(=O)N3CCOCC3)ccc21	nt	8%	nt	nt	2%	nt
O=C(CCc1ccccc1)NCc1ccncc1	11%	-1%	-2	-5	-5%	-4%
C/C(CCc1ccco1)=N\NC(=O)CNc1cccc2ccccc12	20µM*	4%	6	12	4%	13%[11.5 µM]
COc1ccc(S(=O)(=O)N2CCC(C(=O)Nc3ccc(Oc4ccccc4)cc3)CC2)cc1	nt	7%	nt	nt	0%	nt
Cc1ccc(OCCCn2c(-c3ccc(Cl)cc3)nc3ccccc3c2=O)c(C)c1	nt	0%	nt	nt	2%	nt
O=C(Nn1c(SCc2cccc([N+](=O)[O-])c2)nc2ccccc2c1=O)c1ccccc1	6%	-3%	81*	123*	-2%	2%
COc1ccc(-c2cc3nc4ccccc4n3c(N)c2C#N)cc1	0%	11%	29*	56*	4%	1%
COC(=O)C(Cc1ccccc1)NC(=O)CCNC(=O)c1ccc(Br)cc1 (stereo not drawn)	7%	-8%	6	-9	7%	4%
Cc1ccc(OCC(=O)N2CCc3ccccc3C2)c(Br)c1	5%	0%	42*	60*	0%	3%
CC(C)Oc1ccc(C(=O)NC(=S)Nc2ccc(Cl)c(C(=O)O)c2)cc1	1%	40µM*	14	-4	-5%	7%
Cc1nc2ccccc2c(=O)n1/N=C/c1ccccc1F	17%	4%	52*	105*	0%	-2%
COc1ccccc1CN1CCC(n2nccc2NC(=O)CCOc2ccccc2)CC1	nt	1%	-2	-5	-12%	1%
CCOC(=O)C1=C(C)NC2=C(C(=O)c3ccccc32)C1c1ccc([N+](=O)[O-])o1 (stereo not drawn)	-8%	0%	12	17	-4%	-5%
COCCN1CN(S(=O)(=O)c2ccccc2)c2nc3ccccc3nc21	12%	?	5	7	-8%	0%
O=C(CCc1ccccc1)Nc1ccc(N2CCCCC2)cc1	2%	-4%	33*	93*	-15%	-3%
CCCN1CCN(c2ncnc3sc(C(=O)Nc4ccc(C(C)C)cc4)c(C)c23)CC1	nt	1%	nt	nt	-5%	nt
SMILES	FBPA Giardia inh	Sm TGR block	CHX counter	Shiga toxin inh	Tb PYK inh	LmPK inh
S=c1[nH]nc(CCc2ccccc2)n1-c1ccc(Cl)cc1	7%	-4%	1	-10	?	?
Cc1ccc(OCc2nnc(SCC(=O)c3ccccc3)n2Cc2ccco2)cc1	-3%	0%	13	28	?	2%
O=C1Nc2ccccc2S/C1=C/c1cccs1	2%	1%	28*	62*	3%	3%
Brc1ccc(-c2nc(-c3ccccc3)no2)o1	-2%	0%	59*	104*	1%	?
COC(=O)c1nnn(-c2nonc2N)c1CSc1nc2ccccc2s1	-25%	-1%	21*	27	-6%	-1%
Cn1c(=O)[nH]c(=O)c2c1nc(N(CCO)Cc1ccccc1)n2CCCc1ccccc1	0%	-8%	-10	-14	-5%	17%
CC(C)n1cc(C(=O)N2CCCC(Nc3ccc(F)c(F)c3)C2)cn1 (stereo not drawn)	-11%	-28%	27*	14	-1%	-2%
Cc1cccc(NC(=O)CCSc2ccccc2)c1C	4%	-8%	12*	19	-14%	-3%
CC(C)NC(=O)c1cc(C2CCCCN2C(=O)OCCF)on1 (stereo not drawn)	nt	nt	nt	nt	5%	nt
O=C(O)c1ccc(Nc2nc(-c3cccnc3)cs2)cc1	3%	1%	2	15	-12%	1%
O=C(CSc1ccccc1)N1CCN(C(=O)c2ccco2)CC1	3%	?	8	-4	7%	-2%
COCCN(C)Cc1cn(-c2ccc(F)cc2F)nc1-c1ccccc1C	?	5µM*	5	5	-3%	0%
Cc1ccc(C)c(S(=O)(=O)c2cn(Cc3ccccc3)c3cc(F)c(F)cc3c2=O)c1	nt	6%	nt	nt	2%	nt
CC(Cl)c1cc(-c2ncc(C(F)(F)F)cc2Cl)no1 (stereo not drawn)	1%	2%	23*	84*	-9%	0%
CCC(=O)Nc1cc2nn(-c3ccccc3)nc2cc1Cl	3%	-1%	43*	80*	-9%	-1%
COc1ccc(CCC(=O)Nc2ccc(Br)cn2)cc1	-2%	2%	38*	78	-25%	9%
COc1cccc(OCc2cc(C(=O)N3CCC(c4ccncc4)CC3)no2)c1	2%	-3%	15	-3	1%	0%
COc1ccc2cc(-c3cc(C(=O)OCC(=O)Nc4c(C)n(C)n(-c5ccccc5)c4=O)c4ccccc4n3)ccc2c1	0%	1%	31*	53*	-8%	-12%
O=C(Nc1ccccc1)N(CCN1CCOCC1)Cc1ccccc1F	0%	-5%	15*	-3	-4%	-5%
CCOc1ccc2oc(C(=O)N3CC(C)OC(C)C3)c(C)c2c1 (stereo not drawn)	nt	-6%	24*	18	4%	-6%
O=C(c1ccc(Cl)cc1)N1CCn2c1nc1ccccc12	0%	7%	-4	4	-21%	-2%
